# According to PubChem BioAssay AID652054 (National Center for Advancing Translational Sciences (NCATS), 2013):
# The campaign covered roughly 360,000 compounds. About 9,100 (2.5%) were called active. Roughly 4% stayed inconclusive and do not appear here. Shown is part of a subset that was picked to be rich in actives. Values without a mark were called inactive. No stated cut-off is given here; in the data, active means max response below about -50%; inconclusive means no clear call, values can overlap the other calls; inactive means above that.
# Molecular target: D(3) dopamine receptor (Homo sapiens) (UniProt P35462)
# Sequence (P35462 whole entry, looked up): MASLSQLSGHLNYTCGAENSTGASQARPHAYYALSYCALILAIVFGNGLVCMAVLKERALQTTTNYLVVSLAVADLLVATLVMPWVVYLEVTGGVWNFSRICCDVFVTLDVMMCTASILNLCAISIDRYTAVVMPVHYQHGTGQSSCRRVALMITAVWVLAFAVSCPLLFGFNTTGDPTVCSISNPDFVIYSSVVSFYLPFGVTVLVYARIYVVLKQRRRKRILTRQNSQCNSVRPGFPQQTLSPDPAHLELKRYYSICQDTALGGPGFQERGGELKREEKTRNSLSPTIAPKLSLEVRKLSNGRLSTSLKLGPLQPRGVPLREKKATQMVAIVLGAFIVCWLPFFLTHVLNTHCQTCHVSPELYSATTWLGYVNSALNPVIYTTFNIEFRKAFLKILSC
# Experiment: qHTS of D3 Dopamine Receptor Antagonist: qHTS
# Details: D3R cells, DiscoveRx beta-arrestin luminescence, antagonist mode; stronger effect = lower value
# Procedure, shortened: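 Cells expressing the human receptor were seeded at 1500 cells/well, incubated overnight at 37 degrees C in 5% CO2, then exposed to library compounds with dopamine controls for 90 minutes at 37 degrees C before luminescent detection.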
# On the % scale 0 is the no-effect control and ±100 the full control effect.
row,SMILES,"max response, negative = inhibition"
1,COc1ccccc1-n1c(C)nc2cc(C(=O)NCc3ccc4c(c3)OCO4)ccc21,-53.5% (active)
2,COc1cc2c(cc1OC)CN(CC(=O)Nc1ccc(F)cc1)CC2,-16.8%
3,Cc1ccc(S(=O)(=O)N(CCc2ccccc2)c2ccc3c(c2)C2CC3CCN2C(=O)OCc2ccccc2)cc1 (centres undefined),0%
4,CC(=O)Nc1ccc(CNc2nc(NCCN(C)C)nc3cc(-c4ccccc4)sc23)cc1,-24.6%
5,Clc1ccccc1-c1cc(COc2ccc3ccccc3c2)no1,-0.665%
6,N#Cc1c(-c2cccs2)nc(SCC(=O)c2ccc(Br)cc2)[nH]c1=O,4.64%
7,CC[C@@H]1CC2=C(C(=O)OC(C)(C)O2)[C@@H](CC)O1,16.4%
8,COc1ccc(S(=O)(=O)N2CCCC2)c(C)c1C,-3.98%
9,O=C(c1ccc(N2CCCC2=O)cc1)N1CCN(c2ccc(C(F)(F)F)cc2[N+](=O)[O-])CC1,29.2%
10,CCC(c1nc2ccccc2[nH]1)n1c(=O)c(-c2cccs2)nc2ccccc21 (centres undefined),-19.2%
11,CC(=O)Nc1cccc(NC(=O)c2ccc3c(c2)CCN3S(C)(=O)=O)c1,-9.74%
12,COc1ccc(NC(=O)CSc2nnnn2-c2cccc(OC)c2)cc1,26.1%
13,CCC(=O)c1ccc(OCC(O)CN2CC(C)OC(C)C2)cc1 (centres undefined),-54.2% (active)
14,CCCCCc1c(-c2ccc(OC)c(OC)c2)ncn1CCc1ccccc1OC,-3.21%
15,CNC(=O)C[C@H]1C(=O)N(Cc2ccccc2)C[C@@H]1CSC,-17.4%
16,CCOc1ccccc1-c1nc(CN2CCC(C(=O)N3CCOCC3)CC2)c(C)o1,-15.7%
17,COc1ccccc1CNC(=O)CN1CCC(n2cnc3cc(F)ccc32)CC1,-0.289%
18,O=[N+]([O-])c1ccccc1OCCCCN1CCCCC1,-89.3% (active)
19,CC(C)(C)N1C(=O)[C@H]2[C@@H](c3ccc(Br)cc3)N3C(=O)N(c4cccc(Cl)c4)C(=O)[C@@]3(C)[C@H]2C1=O,-1.37%
20,S=C1Nc2cc(Cl)ccc2Sc2ccccc21,4.03%
21,Cc1ccc(S(=O)(=O)N2CCN(S(=O)(=O)N3CCOCC3)CC2)cc1,-75.3% (active)
22,CCOc1cc(C)c(S(=O)(=O)NCc2ccccn2)cc1C,4.2%
23,CCOC(=O)[C@]12CCC=C1N(CCC1=CCCCC1)C(=O)[C@H](CC(=O)NCc1ccc(C)o1)C2,16.1%
24,N#Cc1ccc(OCC(=O)Nc2nc(-c3ccccn3)cs2)cc1,-9.86%
25,CCCCC(=O)N(c1ccc(OC)cc1)C1C=CS(=O)(=O)C1 (centres undefined),-109% (active)
26,CCC1CCCCN1C(=S)NC(=O)c1ccco1 (centres undefined),-122% (active)
27,CC1=NN(c2ccc(Cl)c(C(=O)O)c2)C(=O)/C1=C/c1ccc(-c2ccccc2[N+](=O)[O-])o1,8.21%

row,SMILES,"max response, negative = inhibition"
1,CCN(CC)c1ccc(/C=N/NC(=O)c2cnccn2)c(O)c1,-57.7% (active)
2,Cc1csc(=O)n1CCC(=O)OCC(=O)Nc1ccc(N2CCOCC2)cc1,-0.664%
3,Nc1[nH]c(C(=O)c2ccccc2)c(-c2ccc(Br)cc2)c1C(=O)NC1CC1,6.89%
4,CC(=O)NC1C(OCc2ccccc2)OC(COC(C)=O)C(OC(C)=O)C1OC(C)=O (centres undefined),-50.8% (active)
5,O=C(NC1CCN(Cc2ccccc2)CC1)c1ccc(Oc2cc(Cl)cc(Cl)c2)o1,-87.6% (active)
6,CCNC(=O)C1(C)CCN(C(=O)c2ccccc2)C1 (centres undefined),0%
7,COc1ccc(Sc2ccc(NC(=O)c3cccc(Cl)c3)cc2C#N)cc1,28.7%
8,COc1ccccc1C(CNC(=O)c1cccc(S(=O)(=O)Nc2ccc(F)cc2)c1)N(C)C (centres undefined),-23.9%
9,O=C(c1ccc(C(F)(F)F)cc1)N1CCC(=O)N([C@H](COCc2ccccc2)Cc2ccccc2)CC1,-26.4%
10,C[C@@H]1CN([C@@H](C)CO)C(=O)CCCn2nncc2CO[C@H]1CN(C)C(=O)Nc1ccc(C(F)(F)F)cc1,-16.1%
11,OCCN1CCN(c2ncnc3c2ncn3[C@H]2CN(Cc3ccco3)C[C@@H](CO)O2)CC1,-7.83%
12,CCOc1ccccc1NC(=O)c1cc(S(=O)(=O)N2CCC3(CC2)OCCO3)ccc1F,-83.8% (active)
13,CCC(C(=O)NC1CCCC1)N(C(=O)Cn1nnc(-c2ccc(C)o2)n1)c1ccc(OC)c(OC)c1 (centres undefined),8.45%
14,CN1CCN(CCCNC(=O)c2cc3c(=O)oc4ccccc4c3s2)CC1,0%
15,Cc1noc(C)c1-c1ccc(C(=O)NCc2ccncc2)c2occc12,-3.57%
16,COc1ccc(NC(=O)[C@H](NC(=O)[C@@H]2Cc3ccccc3CN2)c2ccccc2)cc1,-97.8% (active)
17,CC(C)Nc1ncnc2c1ncn2[C@H]1CN(Cc2ccncc2)C[C@@H](CO)O1,4.5%
18,CCCCN1CC(N2CCN(Cc3cccc(C)c3)CC2)CS1(=O)=O (centres undefined),0.736%
19,CCCCN1C(=O)C(CC(=O)NCc2cccs2)CC(C(=O)N2CCCCCC2)=C1C (centres undefined),0%
20,CSc1ncnc2c1ncn2CCCNCc1ccco1,0.282%
21,COc1ccc(C(CNC(=O)CSc2ccccc2)N2CCOCC2)cc1 (centres undefined),19.6%
22,CCn1c(=S)[nH]c2sc3c(c2c1=O)CCCCC3,-15.3%
23,COc1cccc(CC2(CO)CCN(Cc3cnc(-c4cccc(C)c4)nc3)CC2)c1,33.5%
24,O=C(/C=C/NNC(=O)c1cccc(Br)c1)c1ccccc1,0%
25,CC(C)=C(NC(=O)c1ccccc1)C(=O)N/N=C(\C)c1ccccc1O,-73.8% (active)
26,CCOC1=C2[C@H]([C@H]3C(=O)N(c4ccccc4)C(=O)[C@H]3C1)[C@@H](c1ccccc1)N(S(=O)(=O)c1ccc(C)cc1)[C@H]2c1ccccc1,0.0406%
27,C#CCN(C[C@@H]1[C@@H](OC(=O)NC2CC2)[C@@H](OC(=O)NC2CC2)Cn2c(=O)ccc(=O)n21)S(=O)(=O)c1ccc(C)cc1,13.1%
